From PubChem BioAssay (NCATS)
Records with an inconclusive call do not appear. Calls of active or inactive are those of the source. Calls come from the whole dose curve.

Experiment: Primary qHTS to identify inhibitors of SARS-CoV-2 cell entry (AID 1645846); note: nearly all actives have a fitted effect of over 45% in size
Conditions: SARS-CoV-2 pseudovirus cell entry assay, luminescence; activity change, negative = inhibition: at 57.1 µM (top of the series) unless noted
Method in brief: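 HEK293 cells stably expressing human ACE2, pre-treated 1 h with compound, then infected with MLV particles pseudotyped with Wuhan-Hu-1 spike (C-terminal 19-aa truncation). Luciferase luminescence after 48 h at 37 °C, normalised to spike PP and bald PP.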
Potency is the fitted concentration of half-maximal effect.

Row | SMILES | Potency | activity change, negative = inhibition
1 | COc1cc2c(NC3CCN(CC4CCCCC4)CC3)nc(N3CCCN(C(C)C)CC3)nc2cc1OCCCN1CCCCC1 | 3.16 µM (active) | –
2 | CC(C)(C)C[C@H]1N[C@@H](C(=O)NC2CCC(O)CC2)[C@H](c2cccc(Cl)c2F)[C@@]12C(=O)Nc1cc(Cl)ccc12 (some centres not stated) | 28.2 µM (active) | –
3 | Cc1cc(CC(C)CC(C)(C)C)n(O)c(=O)c1 (configuration not stated) | 20 µM (active) | –
4 | CN1CCCN(C(=O)c2cccc(-c3ccc(/C=C4/C(=O)Nc5ccc(Cl)cc54)o3)c2)CC1 | 1 µM (active) | –
5 | Cc1c(F)ccc(C(=O)Nc2cc([N+](=O)[O-])ccc2N2CCN(C)CC2)c1Cl | – | -18.7%
6 | CN(C)CCN1C(=O)c2cccc3cc(NC(N)=O)cc(c23)C1=O | 7.08 µM (active) | –
7 | CCN1CCN(Cc2ccc(NC(=O)c3ccc(C)c(/C=C/c4cnc5[nH]ccc5c4OC)c3)cc2C(F)(F)F)CC1 | 10 µM (active) | –
8 | Cc1cccc(-c2nn3c(c2-c2ccnc4ccc(C(N)=O)cc24)CCC3)n1 | – | -4.65%
9 | Cc1nc2ccc(C(=O)N3CCC4(CC3)CC(=O)c3c(cnn3C(C)C)C4)cc2[nH]1 | 14.1 µM (active) | –
10 | Cc1ccc(S(=O)(=O)Nc2cc(C(F)(F)F)ccc2C(=O)Nc2nc(-c3ccccc3)cs2)cc1 | 8.91 µM (active) | –
11 | Cc1ccc(NC(=O)Nc2nnc(Sc3ncnc4cc(OCCCN5CCOCC5)ccc34)s2)cc1 | inactive | –
12 | O=C(/C=C/c1ccc(CN(CCO)CCc2c[nH]c3ccccc23)cc1)NO | – | -7.55%
13 | CNC(=O)c1cccc2cc(Oc3ccnc4cc(OCC5(N)CC5)c(OC)cc34)ccc12 | – | -98.2%
14 | Cc1c(NC(=O)c2cc(C(N)=O)nc3cc(F)ccc23)c(C(F)(F)F)nn1Cc1ccc(C(C)(C)C)cc1 | – | -95.1%
15 | CCCCc1nc2cc(/C=C/C(=O)NO)ccc2n1CCN(CC)CC | inactive | –
16 | O=C(O)CCCCN(CCc1ccccc1OCc1ccc(CCc2ccccc2)cc1)Cc1ccc(C(=O)O)cc1 | inactive | –
17 | CC[C@@H](C)Nc1cc(C(=O)NC2CC3CCC(C2)N3c2ccc(C(=O)C3CC3)cn2)c(C)cc1C(N)=O (some centres not stated) | 1 µM (active) | –
18 | CCCc1cc(C(=O)N[C@H](Cc2ccc(-c3cccc(OC(F)(F)F)c3)nc2)C(=O)N[C@@H]2CCNC2)sc1C | 31.6 µM (active) | –
19 | CC#CC(=O)N1CC[C@@H](n2c(=O)n(-c3ccc(Oc4ccccc4)cc3)c3c(N)ncnc32)C1 | – | -99%
20 | O=C(/C=C/c1cccnc1)NCCCCC1CCN(C(=O)c2ccccc2)CC1 | – | -96.7%
21 | CNCc1ccc(C)c(NC(=O)c2ccc(Nc3nc(-c4ccccc4)c4ccccc4n3)cc2)c1 | 14.1 µM (active) | –
22 | CC(C)Nc1cc(-c2c[nH]c(C(=O)N[C@H](CO)c3cccc(Cl)c3)c2)c(Cl)cn1 | 31.6 µM (active) | –
23 | Cc1ccc(S(=O)(=O)Nc2cc(-c3ccc(C#N)s3)ccc2C)cc1 | – | -92%
24 | Cc1nc([C@](C)(O)CO)sc1-c1cnc(N)c(O[C@H](C)c2cc(F)ccc2-n2nccn2)c1 | 22.4 µM (active) | –
25 | FC(F)(F)c1ccc(CNc2ccc(Cc3c[nH]c4ncccc34)cn2)cc1 | 20 µM (active) | –
26 | Cc1cc(Oc2ccc3nc(COc4ccc(CC5SC(=O)NC5=O)cc4)n(C)c3c2)cc(C)c1N (configuration not stated) | – | 2.59%
27 | C[C@H](NC(=O)[C@H]1NCC[C@@H]1O)c1ccc(-c2noc(CCC3CCCC3)n2)cc1 | – | -92.1%
